The test concerns Madurella mycetomatis MM55. Nature of the test: percent growth relative to solvent control; higher = less inhibition, active = 20 or less. The conditions noted are these: 100 µM; 7 days.

SMILES strings stand for the structures.

The record followed here is the supplement of paper PMC5940239.

For the molecule `CCCNC(=O)N1CCC2(CC1)CC(=O)c1cc(C)ccc1O2`, the percent growth was 102% (inactive).

For the molecule `N#Cc1ccc(-c2cnc(N)c(-c3ccc(C(N)=O)cc3)n2)cc1`, the percent growth is 64.5% (inactive).

Turning to `FC(F)(F)c1nnc2ccc(Cl)nn12`, the percent growth is 116% (inactive).

With `CN1CCN(S(=O)(=O)c2ccc(-c3ccc4c(Nc5ncc(Cl)cn5)ccnc4c3)cc2)CC1`, the percent growth is 98.9% (inactive).

Regarding `CCn1ncc2c(NC3CCOCC3)c(CNC(=O)c3ccnn3C)c(C)nc21`, the percent growth is 142% (inactive).

For the molecule `CC1(COc2ccc(N3CCC(Oc4ccc(OC(F)(F)F)cc4)CC3)cc2)Cn2cc([N+](=O)[O-])nc2O1` (configuration not stated), the percent growth was 111% (inactive).

For `Cc1ccc(S(=O)(=O)n2cc(-c3ccnc(N)c3)c3cc(Br)cnc32)cc1`, the percent growth was 25.4% (inactive).

As for `CCNC(=O)C(C)Nc1nc(-c2cccnc2)nc2sc(C)c(C)c12` (configuration not stated), the percent growth was 90.4% (inactive).

As to `C[C@H]1c2cccc(O)c2C(=O)C2=C(O)[C@]3(O)C(=O)C(C(N)=O)=C(O)[C@@H](N(C)C)[C@@H]3[C@@H](O)[C@@H]21`, the percent growth was 121% (inactive).

For the molecule `CC(C)N=c1cc2n(-c3ccc(Cl)cc3)c3ccccc3nc-2cc1Nc1ccc(Cl)cc1`, the percent growth is 105% (inactive).

As to `CC(C(=O)Nc1ccc2oc(-c3ccncc3)nc2c1)c1ccccc1` (configuration not stated), the percent growth was 77% (inactive).

Regarding `O=C(Nc1nnc(S)s1)c1cc(Br)ccc1Cl`, the percent growth is 97% (inactive).

As to `COc1cc(NC(=O)Cc2nn(C)c(=O)c3ccccc23)ccc1Cl`, the percent growth is 116% (inactive).

On to `O=C(OCc1ccccc1)N1CCC(c2cc(-c3ccncc3)c(-c3ccc(F)cc3)[nH]2)CC1`, for which the percent growth was 117% (inactive).

On to `Cc1cc(Nc2ccncc2)n2nc(C)c(-c3ccccc3Cl)c2n1`, for which the percent growth is 103% (inactive).

Regarding `CC1CS(=O)(=O)CCN1/N=C/c1ccc([N+](=O)[O-])o1` (configuration not stated), the percent growth was 96.8% (inactive).

For the molecule `CC(C)(C)c1cc(C(=O)N2CCN(c3nccnc3C#N)CC2)n(Cc2ccccc2)n1`, the percent growth is 56.8% (inactive).

As for `Nc1nc(N)c2c3c(sc2n1)CN(Cc1ccccc1)CC3`, the percent growth is 88% (inactive).

Regarding `CC1(C)Cc2c(c(N3CCOCC3)nc3snc(Br)c23)CO1`, the percent growth is 78.9% (inactive).

Regarding `O=C(C1CCCCC1)N1CC(=O)N2CCc3ccccc3C2C1` (configuration not stated), the percent growth was 92.7% (inactive).

As to `O=C(Cn1ccnc1[N+](=O)[O-])NCc1ccccc1`, the percent growth is 129% (inactive).

As for `CCOC(=O)c1noc(N)c1-c1ccccc1`, the percent growth is 87.2% (inactive).

In the case of `COC(=O)c1cccc2oc(-c3cccc(OC)c3NC(=O)c3cc(-c4ccccc4)on3)nc12`, the percent growth is 123% (inactive).

Consider `CCc1nc2ccccc2n1CC(O)COc1cc(C)ccc1Cl` (configuration not stated), for which the percent growth is 93.7% (inactive).

Consider `CCOC(=O)NC(=O)c1ccsc1NC(=O)c1nc2ccccc2s1`, for which the percent growth is 78.6% (inactive).

Turning to `FC(F)(F)c1cnc(Sc2nnc(-c3ccncc3)o2)c(Cl)c1`, the percent growth is 82.4% (inactive).

Take `C[C@]1(O)C[C@@H](c2nc(-c3ccc4ccc(-c5ccccc5)nc4c3)c3c(N)nccn32)C1`: the percent growth was 133% (inactive).

For the molecule `COC(=O)Nc1nc2cc(C(=O)c3ccccc3)ccc2[nH]1`, the percent growth is 111% (inactive).

For `O=C(C1CCN(c2nnc(-n3cccc3)s2)CC1)N1CCC(Cc2ccccc2)CC1`, the percent growth was 108% (inactive).

Consider `c1ccc(Oc2ccc(-c3cncc(-c4ccc5[nH]ccc5c4)n3)cc2)cc1`, for which the percent growth is 92.6% (inactive).

Take `Nc1ccc(C(=O)Nc2ccc(-c3nc4ccccc4o3)cc2)cc1`: the percent growth was 100% (inactive).

As for `Cc1ccc(Oc2ccc(NC(=O)CNc3ccccc3N3CCCC3=O)cc2)cc1`, the percent growth was 107% (inactive).

As to `Cc1cccc(NC(=O)c2cc(S(=O)(=O)N(C)c3ccc(F)cc3)ccc2Cl)n1`, the percent growth was 70% (inactive).

For `COc1cccn2c(C(=O)N3CCCCC3)c(C(F)(F)F)nc12`, the percent growth is 85.7% (inactive).

Take `CC(C)(C)OC(=O)N1CCN(c2nccc(-c3ccc(-c4ccc(Cl)cc4)s3)n2)CC1`: the percent growth is 103% (inactive).

Regarding `CC(=O)N1CCN(c2ccc(Oc3ccc(Cl)cc3O)cc2)CC1`, the percent growth is 102% (inactive).

As to `O=C(CN1CCOCC1)Nc1ccc2ncnc(Nc3ccc(OCc4cccc(F)c4)c(Cl)c3)c2c1`, the percent growth is 79.4% (inactive).

As to `CCCn1c(CNc2ccccc2O)nc2ccccc21`, the percent growth is 91.1% (inactive).

With `Cc1ccc(C(=O)Nc2ccc(S(=O)(=O)O)c3cc(S(=O)(=O)O)cc(S(=O)(=O)O)c23)cc1NC(=O)c1cccc(NC(=O)Nc2cccc(C(=O)Nc3cc(C(=O)Nc4ccc(S(=O)(=O)O)c5cc(S(=O)(=O)O)cc(S(=O)(=O)O)c45)ccc3C)c2)c1`, the percent growth was 141% (inactive).

Turning to `Nc1ncnc2c1ncn2[C@@H]1O[C@H](COS(=O)(=O)NC(=O)c2ccccc2O)[C@@H](O)[C@H]1O`, the percent growth is 60.6% (inactive).

With `CC(C)(C)OC(=O)N1CCN(c2cc(-c3ccc(Oc4ccccc4)cc3)n[nH]2)CC1`, the percent growth is 112% (inactive).

Regarding `N#Cc1nc(-c2ccccc2)oc1S(=O)(=O)c1ccc(Cl)cc1`, the percent growth is 31.4% (inactive).

Consider `NS(=O)(=O)c1cccc(-c2ccc3ncc(N4CCOCC4)nc3c2)c1`, for which the percent growth was 106% (inactive).

Take `CO[C@@H](C(=O)N1Cc2[nH]nc(NC(=O)c3ccc(N4CCN(C)CC4)cc3)c2C1)c1ccccc1`: the percent growth was 157% (inactive).

As for `CCC(Sc1nc2ccccc2o1)C(=O)Nc1nnc(C)s1` (configuration not stated), the percent growth was 40.9% (inactive).

For the molecule `COc1cc(C2=NCCN2)ccc1-n1cc(-c2cccc(C3=NCCN3)c2)nn1`, the percent growth is 166% (inactive).

As for `O=C(c1[nH]nc2c1CCCC2)N1CCN(Cc2ccc3c(c2)OCO3)CC1`, the percent growth is 81.8% (inactive).

Consider `CS(=O)(=O)c1ccc(C(=O)N(CC2CCCO2)c2nc3ccccc3s2)cc1[N+](=O)[O-]` (configuration not stated), for which the percent growth is 110% (inactive).

Regarding `CC(C)(C)C(=O)N(CCCCCCN1C[C@H](O)[C@@H](O)[C@H](O)[C@H]1CO)C1CCCCCC1`, the percent growth is 86.6% (inactive).

For the molecule `CC1CCCN(C(=O)C(C)Nc2cc(Cl)ccc2N2CCOCC2)C1` (configuration not stated), the percent growth was 53.8% (inactive).

On to `NCC(=O)N1CCn2c(nc(-c3ccccc3)c2Nc2ccc3c(c2)OCO3)C1`, for which the percent growth is 157% (inactive).

On to `OCCc1ccc(Nc2nccc(-c3nnc4ccccn34)n2)cc1`, for which the percent growth was 88.7% (inactive).

As to `CC(C)(C)n1nc(Cc2cccc3ccccc23)c2c(N)ncnc21`, the percent growth was 69.6% (inactive).

For `CCOc1ccc(OCC(=O)Nc2cc(C)cc(C)c2)cc1`, the percent growth was 89.4% (inactive).

As to `CC(C)(C)c1cnc(NC(=O)c2ccccc2O)s1`, the percent growth was 99.3% (inactive).

`Brc1c(-c2ccc3c(c2)OCO3)nc2ncccn12`: the percent growth was 85.6% (inactive).

On to `CCCS(=O)(=O)N1CCC(CO)(Cc2ccccc2C(F)(F)F)CC1`, for which the percent growth was 37.4% (inactive).
